We go through 25 compounds from PubChem BioAssay (EPA / NIEHS).

Experiment [1] concerns the target Cellular tumor antigen p53 (Homo sapiens) (UniProt P04637). Description: TOX21_p53_BLA_p2_ratio: Tox21 HCT-116 p53 Agonism Beta-lactamase Assay, Ratio, Phase 2 (AID 2283592). In short, it runs like this: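 Readout: blue/green (460/530 nm) FRET emission ratio after 2 h CCF4-AM loading at room temperature, excitation 405 nm. HCT116 p53 bla cells, 16 h compound exposure at 37C, 5% CO2; agonist direction fitted against DMSO baseline.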

Experiment [2] in a line: TOX21_p53_BLA_p3_viability: Viability Assessment in the Tox21 HCT-116 p53 Agonism Beta-lactamase Assay, Phase 3 (AID 2283593).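 Note: cells exposed to compound for 16 h before reading.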 The method, boiled down:
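HCT116 cells, 4000/well, dosed 5 h after plating by pin transfer (217-fold dilution from DMSO stock) and incubated 16 h at 37C, 5% CO2. Viability read as ATP luminescence with CellTiter-Glo after 30 min at room temperature.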

For experiment [3], the target named is Cellular tumor antigen p53 (Homo sapiens) (UniProt P04637). Briefly: TOX21_p53_BLA_p3_ratio: Tox21 HCT-116 p53 Agonism Beta-lactamase Assay, Ratio, Phase 3 (AID 2283596). In short, it runs like this: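 Cells were seeded at 4000/well, rested 5 h at 37C, then dosed with DMSO compound solutions (217-fold dilution) for 16 h. CCF4-AM substrate was loaded for 2 h at room temperature, and the 460/530 nm emission ratio was fitted for gain of signal versus DMSO.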

Experiment [4] has the same target. Description: TOX21_p53_BLA_p5_ratio: Tox21 HCT-116 p53 Agonism Beta-lactamase Assay, Ratio, Phase 5 (AID 2283599). The method, boiled down: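 HCT-116 p53-bla cells (4000/well) plated 5 h, dosed with compound (217-fold DMSO dilution) for 16 h at 37 C; CCF4-AM substrate 2 h at room temperature. Activity is the 460/530 nm emission ratio (405 nm excitation), fitted in gain-of-signal direction versus DMSO.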

A short description of experiment [5]: TOX21_p53_BLA_p5_viability: Viability Assessment in the Tox21 HCT-116 p53 Agonism Beta-lactamase Assay, Phase 5 (AID 2283600). The method, boiled down:
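ATP luminescence (CellTiter-Glo, 30 min, RT) served as the viability read-out, with loss of signal indicating cytotoxicity. Compounds in DMSO were pinned at a 217-fold dilution onto 4000 cells/well and incubated 16 h, 37C.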

Experiment [6] deals with Cellular tumor antigen p53 (Homo sapiens) (UniProt P04637). Briefly: TOX21_p53_BLA_p4_ratio: Tox21 HCT-116 p53 Agonism Beta-lactamase Assay, Ratio, Phase 4 (AID 2283601). In short, it runs like this: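 HCT-116 p53 beta-lactamase reporter cells (4000/well) preincubated 5 h, then compound (217-fold dilution of DMSO stock) for 16 h at 37C. CCF4-AM substrate added 2 h at room temperature; 460/530 nm emission ratio fitted upward versus DMSO.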

Experiment [7] can be described thus: TOX21_p53_BLA_p4_viability: Viability Assessment in the Tox21 HCT-116 p53 Agonism Beta-lactamase Assay, Phase 4 (AID 2283597).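 Note: hits lower the luminescence signal meaning cytotoxicity.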 The method, boiled down: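 ATP content by CellTiter-Glo luminescence, 30 min RT, read after the beta-lactamase ratio step. Cells: HCT116, 4000/well, compound added after 5 h, exposure 16 h at 37C. Signal loss = reduced viability.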
Experiment [8] addresses Thyroid hormone receptor alpha (Rattus norvegicus) + Thyroid hormone receptor beta (Rattus norvegicus) (UniProt P18113+P63059). Briefly: TOX21_TR_LUC_GH3_Antagonist_Followup: Tox21 GH3 Thyroid Hormone Receptor Antagonism Luciferase Follow-Up Assay (AID 2283942). The method, boiled down:
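Luminescence read-out (ONE-Glo, 30 min at room temperature) in GH3 reporter cells challenged with 1.0 nM T3 final. Compounds ran at 92 uM to 5nM over 15 concentrations for 24 h; DMSO served as negative control and baseline.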

The next experiment concerns the target THRA (gene 7067) (UniProt P10827). Description: TOX21_TRA_COA_Antagonist_Followup_ratio: Tox21 Thyroid Hormone Receptor alpha Antagonism through Coactivator Recruitment Follow-Up Assay, Ratio (AID 2283953). In short, it runs like this:
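We measured antagonism of T3-type coactivator recruitment using a TR-FRET ratio (emission 520 and 495 nm) between a Tb-labelled anti-GST antibody on TRα LBD (2.5 nM) and SRC-2 peptide (200 nM). Activity was scaled between DMSO and T3 wells.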

Experiment [9] deals with THRB (gene 7068) (UniProt P10828). Description: TOX21_TRB_BLA_Antagonist_Followup_ratio: Tox21 Thyroid Hormone Receptor beta Antagonism Beta-lactamase (BLA) Follow-Up Assay, Ratio (AID 2283958). The method, boiled down:
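Read-out: blue/green (460:530 nm) ratio of cleaved to uncleaved CCF4-AM after 2 h at room temperature, fitted against DMSO baseline. HEK293T UAS-bla cells carrying GAL4-human TRβ LBD were exposed 18 h, 37C/5% CO2.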

Experiment [10] can be described thus: TOX21_TRB_BLA_Antagonist_Followup_viability: Viability Assessment in the Tox21 Thyroid Hormone Receptor beta Antagonism Beta-lactamase (BLA) Follow-Up Assay (AID 2283961). In short, it runs like this: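 Viability read as CellTiter-Glo ATP luminescence (loss of signal = cytotoxicity) in the same plates as the TRβ-bla readout. TRβ-LBD/GAL4 UAS-bla HEK293T cells were exposed to compounds, 11 concentrations in triplicate, for 18 h at 37C/5% CO2.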

The target of experiment [11] is THRB (gene 7068) (UniProt P10828). Description: TOX21_TRB_COA_Antagonist_Followup_ratio: Tox21 Thyroid Hormone Receptor beta Antagonism through Coactivator Recruitment Follow-Up Assay, Ratio (AID 2283967). In short, it runs like this:
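GST-TRb LBD 5.0 nM + 0.10% BSA, compound added; fluorescein-SRC-2 peptide 200 nM, Tb-anti-GST Ab 2 nM. TR-FRET, ex 340 / em 520:495 ratio. Norm: DMSO 0%, T3 100%.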

The target of experiment [12] is Retinoic acid receptor RXR-alpha (Homo sapiens) (UniProt P19793). Description: TOX21_TR_RXR_BLA_Antagonist_Followup_ratio: Tox21 Thyroid Hormone Receptor beta Retinoid X Receptor alpha (RXRa) Antagonism Beta-lactamase (BLA) Follow-Up Assay, Ratio (AID 2283972). In short, it runs like this: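 Beta-lactamase reporter readout as cleaved/uncleaved substrate ratio (460:530 nm) after 2 h substrate loading at room temperature. GAL4-RXRa bla HEK293T cells were exposed 16 h at 37C to 11-point compound series; loss of signal scored against DMSO baseline.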

Where “and” joins values, the source holds several entries; their conditions need not be identical. Equal values may be shown once. Inconclusive results are not listed. Calls of active or inactive are those of the source. Rule for the calls: active = hit-call score of the fitted dose curve at least 0.9, where 1 is the maximum; inconclusive = response in the unintended direction; inactive = score below 0.9.

Chain of THRB (gene 7068) (P10828 whole entry, looked up, the tested form may be a part): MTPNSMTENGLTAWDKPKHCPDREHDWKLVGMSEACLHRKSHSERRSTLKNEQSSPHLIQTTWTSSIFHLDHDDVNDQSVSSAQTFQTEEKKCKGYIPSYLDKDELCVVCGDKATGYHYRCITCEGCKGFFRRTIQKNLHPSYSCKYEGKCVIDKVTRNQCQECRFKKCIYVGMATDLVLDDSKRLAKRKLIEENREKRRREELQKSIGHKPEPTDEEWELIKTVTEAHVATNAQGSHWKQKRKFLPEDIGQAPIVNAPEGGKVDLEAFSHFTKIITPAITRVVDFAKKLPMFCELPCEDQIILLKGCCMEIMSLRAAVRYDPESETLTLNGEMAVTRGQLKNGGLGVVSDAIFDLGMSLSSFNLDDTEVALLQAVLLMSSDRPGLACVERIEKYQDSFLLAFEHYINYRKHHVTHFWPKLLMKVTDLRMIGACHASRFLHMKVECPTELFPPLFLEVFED
Chain of Cellular tumor antigen p53 (Homo sapiens) (P04637 whole entry, looked up): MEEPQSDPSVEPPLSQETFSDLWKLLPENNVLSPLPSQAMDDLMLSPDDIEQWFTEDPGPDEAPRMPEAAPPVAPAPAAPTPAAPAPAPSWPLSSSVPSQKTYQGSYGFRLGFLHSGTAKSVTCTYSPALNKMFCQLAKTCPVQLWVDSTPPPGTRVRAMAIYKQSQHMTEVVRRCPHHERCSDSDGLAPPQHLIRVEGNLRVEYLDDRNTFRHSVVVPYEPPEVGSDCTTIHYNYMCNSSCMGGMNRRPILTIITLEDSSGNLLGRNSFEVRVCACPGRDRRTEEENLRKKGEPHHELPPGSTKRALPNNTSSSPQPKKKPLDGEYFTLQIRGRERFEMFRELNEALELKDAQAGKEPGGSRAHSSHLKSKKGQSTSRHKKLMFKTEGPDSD
Chain of THRA (gene 7067) (P10827 whole entry, looked up, the tested form may be a part): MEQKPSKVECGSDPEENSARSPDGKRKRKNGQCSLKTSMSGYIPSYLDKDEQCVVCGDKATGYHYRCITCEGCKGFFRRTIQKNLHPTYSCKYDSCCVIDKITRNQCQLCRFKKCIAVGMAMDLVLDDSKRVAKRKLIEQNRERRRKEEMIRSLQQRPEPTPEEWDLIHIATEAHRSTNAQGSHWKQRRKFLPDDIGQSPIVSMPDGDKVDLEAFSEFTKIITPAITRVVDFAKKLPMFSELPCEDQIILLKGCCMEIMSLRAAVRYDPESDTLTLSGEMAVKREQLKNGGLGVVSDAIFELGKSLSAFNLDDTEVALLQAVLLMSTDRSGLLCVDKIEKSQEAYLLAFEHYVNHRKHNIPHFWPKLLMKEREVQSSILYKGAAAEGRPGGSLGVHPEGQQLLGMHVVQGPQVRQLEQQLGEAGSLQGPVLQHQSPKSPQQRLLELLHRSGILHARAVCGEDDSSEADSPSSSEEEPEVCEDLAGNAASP
Chain of Retinoic acid receptor RXR-alpha (Homo sapiens) (P19793 whole entry, looked up, the tested form may be a part): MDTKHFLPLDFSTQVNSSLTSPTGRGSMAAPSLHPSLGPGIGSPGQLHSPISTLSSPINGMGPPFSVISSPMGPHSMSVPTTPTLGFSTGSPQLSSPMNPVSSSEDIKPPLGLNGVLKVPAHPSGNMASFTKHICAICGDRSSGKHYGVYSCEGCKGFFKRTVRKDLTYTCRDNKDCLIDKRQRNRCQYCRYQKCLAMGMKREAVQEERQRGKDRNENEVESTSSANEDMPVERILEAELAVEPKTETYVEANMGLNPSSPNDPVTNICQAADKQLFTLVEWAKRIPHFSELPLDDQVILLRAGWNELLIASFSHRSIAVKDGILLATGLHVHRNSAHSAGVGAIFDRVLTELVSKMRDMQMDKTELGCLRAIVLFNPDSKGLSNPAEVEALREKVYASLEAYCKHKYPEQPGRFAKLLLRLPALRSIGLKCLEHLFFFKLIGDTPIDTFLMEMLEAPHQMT

In the case of `C=C(C)CCl`, the result in experiment [1], in [2], in experiment [3], in experiment [4] and in [5] was inactive.

Consider `Cc1c(Cl)c(=O)oc2cc(OP(=O)(OCCCl)OCCCl)ccc12`, for which the result in experiment [1], in experiment [2], in experiment [3], in experiment [4], in experiment [5] and in experiment [6] was inactive.

By AC50 is commonly meant the concentration giving half of the maximal activity seen. `CC1N=C(N)OC1c1ccccc1` (stereo not given): the outcome in experiment [1], in [2], in experiment [3], in experiment [5] and in experiment [6] was inactive. Also, the AC50 in experiment [7] is 26 µM (active).

With `N[C@@H](Cc1ccc(N(CCCl)CCCl)cc1)C(=O)O`, the AC50 in experiment [1] is 26.6 µM (active) and 25.6 µM (active); in experiment [3] it was 20.2 µM (active) and 24.6 µM (active); in experiment [4] it was 32.6 µM (active) and 29.2 µM (active); in experiment [6], 22.7 µM (active) and 30.4 µM (active). Also, the compound was classed as inactive in experiment [2] and in [7].

For the compound `O=C(O)CCCO`, the outcome in experiment [1], in experiment [2], in experiment [3], in experiment [7], in experiment [4] and in experiment [6] was inactive.

Regarding `BrCC(Br)(Br)Br`, the values for the AC50 in experiment [1] and in experiment [3] were 84.7 µM (active) and 13.1 µM (active), respectively. Further, the compound was called inactive in experiment [2], in experiment [7], in [4], in [5] and in experiment [6].

As to `CC(=O)OC1CN2CCC1CC2` (stereo not given), the result in [1], in experiment [2], in [3], in experiment [4], in experiment [5] and in experiment [6] was inactive.

On to `CCCCC(CC)COC(=O)OOC(C)(C)C` (stereo not given), for which the result in experiment [1], in experiment [2], in experiment [3], in experiment [4] and in [6] was inactive.

With `CN=CNc1ccc(C)cc1C`, the outcome in [1], in experiment [2], in experiment [3], in experiment [4], in [5] and in [6] was inactive.

Consider `CCCN`, for which the result in [1], in [2], in experiment [3], in [4], in [5] and in experiment [6] was inactive.

With `COc1ccc2c(c1OC)C(=O)O[C@H]2[C@@H]1c2cc3c(cc2CCN1C)OCO3`, the result in [1], in experiment [2], in [3], in experiment [4], in experiment [5] and in experiment [6] was inactive.

Take `CC(C)NC(C)C`: the outcome in experiment [1], in [2], in experiment [3], in experiment [4], in experiment [5] and in experiment [6] was inactive.

On to `CC(=O)[C@H]1CC[C@H]2[C@@H]3CC[C@@H]4C[C@H](O)CC[C@]4(C)[C@H]3CC[C@]12C`, for which the outcome in [1], in experiment [2], in [3], in experiment [7], in experiment [4] and in [5] was inactive. The outcome (in [6]; in experiment [8]; with THRA (gene 7067); in the experiment with THRB (gene 7068) [9]; in experiment [10]; with THRB (gene 7068) [11]) was inactive.

Consider `CCCC1CCCCN1` (stereo not given), for which the outcome in experiment [1], in experiment [2], in experiment [3], in experiment [7], in experiment [4] and in experiment [6] was inactive.

As to `C[C@]12CC[C@H](OS(=O)(=O)O)CC1=CC[C@@H]1[C@@H]2CC[C@]2(C)C(=O)CC[C@@H]12`, the result in experiment [1], in experiment [2], in experiment [3], in [7], in experiment [4] and in experiment [5] was inactive. The result in experiment [6] was inactive.

Regarding `CCCCN(N=O)C(=N)N[N+](=O)[O-]`, the AC50 was 57 µM (active) in [1], 56.4 µM (active) in experiment [3], 55.2 µM (active) in [4] and 40.7 µM (active) in experiment [6]. The compound was called inactive in experiment [2] and in experiment [5].

Turning to `Cc1cc(Cl)ccc1N=CN(C)C`, the outcome in experiment [1], in experiment [2], in experiment [3], in [7], in [4] and in experiment [5] was inactive. Besides, the result in experiment [6] was inactive.

For `N#CC(C#N)=Cc1ccc(O)c(O)c1`, the outcome in experiment [1], in experiment [2], in [3], in experiment [7], in experiment [4] and in experiment [6] was inactive.

Consider `[S]=[Sb](=[S])[S][Sb](=[S])=[S]`, for which the result in experiment [1], in experiment [2], in experiment [3], in [4], in experiment [5] and in experiment [6] was inactive.

For `CN1C(=O)[C@@H](NC(=O)c2cc3ccccc3[nH]2)N=C(c2ccccc2)c2ccccc21`, the result in experiment [1], in experiment [2], in experiment [3], in [7], in experiment [4] and in experiment [6] was inactive. Further, the result (in experiment [8]; in the experiment with THRA (gene 7067); in [10]; with THRB (gene 7068) [11]; in [12]) was inactive. In the experiment with THRB (gene 7068) [9], the AC50 was 10.7 µM (active).

On to `CCCCCCCCCCOC(=O)c1ccccc1C(=O)OCCCCCCCCCC`, for which the outcome in experiment [1], in [2], in [3] and in experiment [4] was inactive.

With `C=CCCC#N`, the result in experiment [1], in [2], in experiment [3], in experiment [7] and in experiment [5] was inactive.

As for `COC1=CC=C2[C@H]3Cc4ccc(OC)c5c4[C@@]2(CCN3C)[C@H]1O5`, the result in [1], in experiment [2], in [3], in experiment [7], in experiment [4] and in experiment [6] was inactive.

Take `S=C(SSC(=S)N1CCCCC1)N1CCCCC1`: the result in experiment [1], in [2], in [3], in experiment [7], in experiment [4] and in [5] was inactive. Besides, the outcome in experiment [6] was inactive.

Turning to `Cc1ccc2ccccc2c1`, the result in experiment [1], in experiment [2], in experiment [3], in [4] and in [6] was inactive.
